Measurements as given in ChEMBL document CHEMBL3988442, “University of Dundee, Small-Polar-MMV Screening Library” (2021).
In all, about 69,000 compounds went through this assay and about 950 (1.4%) showed an effect of 50% or more. Many of the other results were omitted from the sample, so strong results are more common in it than they were.

These compounds were tested on Mycobacterium tuberculosis (assay: Cornell M. t heat shock assay; further: in the data most compounds retested in dose-response had high values).
Type: functional, organism-based
Set-up: dose or concentration left out as unconfirmed

Row | SMILES | Percent Effect
1 | NC[C@H]1CC[C@H](C(NC(=O)C2CC2)c2ccccn2)CC1 (some centres undefined) | -11.64%
2 | CCOCCCn1c(NC(=O)c2cnc(C)cn2)nc2ccccc21 | 28.96%
3 | CCN1Cc2cc(F)ccc2N(C(=O)C2CCC2)CCC1=O | 57.03%
4 | CN1CCCC(c2n[nH]c3ncccc23)C1 (centres undefined) | -10.45%
5 | CC1CN(CC2CCCCC2)CCN1c1ccc2nncn2n1 (centres undefined) | 16.09%
6 | Cc1ccsc1C(=O)Nc1ccc(N2CCC(O)CC2)c(C#N)c1 | 75.65%
7 | COC[C@@]12CCC[C@@H]1CN(C(=O)Cc1ccccn1)C2.O=C(O)C(F)(F)F | 12.87%
8 | COc1cc(C(=O)Nc2nc(C)no2)ccc1C | 106.9%
9 | Cl.NC(=O)COc1ccc(CNCc2cc(F)ccc2F)cc1 | -36.29%
10 | O=C(C1CCC1)N1C[C@@H]2CC[C@H](C1)N(S(=O)(=O)c1ccccc1)C2 | -12.74%
11 | CC(CNCc1ccc(Br)cc1)Oc1ccccn1.Cl (centres undefined) | -4.228%
12 | Cn1ccnc1CN1C[C@@H]2[C@@H](C1)OCC(=O)N2CC1CCCC1.O=C(O)C(F)(F)F | -35.26%
13 | O=C(Nc1cccnc1-n1cc(Cl)cn1)C1CCCC1 | 16.14%
14 | Cc1cccc(CN2Cc3nccn3CC(CN3CCOCC3)C2)c1.O=C(O)C(F)(F)F.O=C(O)C(F)(F)F (centres undefined) | -25.56%
15 | Cl.c1cncc(CNCc2cccs2)c1 | 5.045%
16 | COc1cccc(-c2cc(NCc3nccn3C)n(C)n2)c1 | 1.129%
17 | CN(C)CCOCC1CN(Cc2ccccn2)Cc2nnn(C)c21.O=C(O)C(F)(F)F.O=C(O)C(F)(F)F.O=C(O)C(F)(F)F (centres undefined) | -27.07%
18 | c1cncc(-c2nc3c(c(NCC4(c5ccncc5)CC4)n2)CCC3)c1 | -38.69%
19 | Cc1ccc2c(n1)N(CC1CC1)CCN(C(=O)c1ccncc1F)C2.O=C(O)C(F)(F)F.O=C(O)C(F)(F)F | -13.11%
20 | CN(Cc1nccs1)c1nc(-c2ccccn2)nc2c1CCNCC2 | 47.94%
21 | O=C(c1ncccn1)N1C[C@@H]2COC[C@]2(COc2cccnc2)C1 | 26.01%
22 | CC(C)(CNC(=O)C(C)(C)c1ccccc1F)C(N)=O | -4.561%
23 | Fc1ccccc1-c1nc(CNCCn2cccn2)cs1 | 20.44%

Row | SMILES | Percent Effect
24 | Cc1csc(Nc2cc(C3CCCCN3C)nc(C)n2)n1 (centres undefined) | -8.179%
25 | O=C(O)C(F)(F)F.O=C(c1ccco1)N1CC2(CCNCC2)c2cc(Cl)ccc21 | -24.85%
26 | Cc1cc(=O)[nH]c(-n2nc(C)c(CCC(=O)Nc3nc(C)cs3)c2C)n1 | 95.61%
27 | Cc1nc(CN2C[C@@H]3CN(C(=O)c4cccn4C)C[C@@H]3C2)cs1.O=C(O)C(F)(F)F | -44.62%
28 | Cc1ccc(OCCN(C)Cc2nccn2C)c(C)c1 | 55.39%
29 | Cc1cnn(CC2CCCCN2Cc2cnc(C)s2)c1 (centres undefined) | 18.92%
30 | O=C1CN(C(=O)c2ccc(F)cc2)CC(O)CN1Cc1cccs1 (centres undefined) | 62.26%
31 | O=S(=O)(Cc1nc(C2CC2)no1)c1ccccc1F | 12.43%
32 | Cn1nc(COc2cccnc2)c2c1CCN(c1cnccn1)C2.O=CO.O=CO | 1.293%
33 | Nc1cc(N2CCCC(COc3ccc(F)cc3)C2)ncn1 (centres undefined) | -15.24%
34 | Cc1cnc(CN2CCN(c3ccc4nncn4n3)C(C)C2)cn1 (centres undefined) | -3.544%
35 | CC(C)c1nc(N2CCC(N3CCCCCC3)CC2)c2cnn(C)c2n1 | 94.23%
36 | CN1CCCN(C(=O)c2cnsn2)c2cc(Cl)ccc21 | -8.8%
37 | CCn1cc2c(n1)CN(CC1CC1)CC2COCC1CC1.O=C(O)C(F)(F)F (centres undefined) | 0.92%
38 | Cc1ccc2nnc(C(=O)NCC3CCCC3)nc2c1 | 103.3%
39 | O=C(CN1C(=O)CCNC1=O)N1CCC(c2ccc(F)cc2)C1 (centres undefined) | 18.83%
40 | CC(C)(C)n1nc(C(=O)NC2CCN(CC(N)=O)CC2)cc1C1CC1 | 19.52%
41 | Cc1ccc(CN2CCOCC3(CCN(Cc4cccs4)C3)C2)o1.O=C(O)C(F)(F)F.O=C(O)C(F)(F)F (centres undefined) | -11.36%
42 | Cl.Cl.Cn1cc(C(=O)NCc2cncc3c2CCNC3)cn1 | -18.1%
43 | CN(C)c1nc2c(c(N(C)Cc3n[nH]c4c3CCCC4)n1)CCNCC2 | 31.61%
44 | CN(C)CCN1CCO[C@H]2CN(C(=O)c3ccsc3)C[C@H]21.O=C(O)C(F)(F)F.O=C(O)C(F)(F)F | 25.92%
45 | CNC(=O)CCCNc1cc(C)nc2cc(C)nn12 | -5.305%
46 | CN(C)CCOCC1CN(Cc2ccncc2)Cc2nnn(C)c21.O=C(O)C(F)(F)F.O=C(O)C(F)(F)F.O=C(O)C(F)(F)F (centres undefined) | -16.03%

Row | SMILES | Percent Effect
47 | CCc1ccsc1C(=O)N1CCN(CC(O)CC)CC1 (centres undefined) | 21.24%
48 | Cc1ncccc1-c1cc2cccnc2n1CCCNC(=O)C(C)(C)C.Cl | 11.8%
49 | Cc1csc(CN2CCn3c(COc4cccnc4)cnc3C2C)n1.O=C(O)C(F)(F)F.O=C(O)C(F)(F)F (centres undefined) | 18.26%
50 | O=C(O)C(F)(F)F.O=C(O)C(F)(F)F.O=C(O)C(F)(F)F.O=C1C[C@H]2[C@@H](CCN2Cc2ccccn2)N1CCN1CCOCC1 | -15.17%
51 | CCCc1cncnc1N1CCC(NCc2ccc(O)cc2)CC1 | -4.464%
52 | NCC1CCCN(c2nc(-c3ccccc3)nc3c2CCNCC3)C1 (centres undefined) | 69.25%
53 | O=C(Nc1cccc(N2CCCC2)c1)C1CCCN1c1nccs1 (centres undefined) | 5.051%
54 | COC(C)(C)Cn1ccnc1-c1cccc(C(C)N(C)C)c1 (centres undefined) | -20.81%
55 | COCc1cncc2c1CCN(C(=O)c1cccc(C#N)c1)C2.O=C(O)C(F)(F)F | 18.35%
56 | Cc1ccc(CN2C[C@@H]3CCN(Cc4cccnc4)C(=O)[C@H]3C2)s1.O=C(O)C(F)(F)F.O=C(O)C(F)(F)F | -19.89%
57 | c1cc(CN(CCCn2ccnc2)Cc2ccoc2)ccn1 | 0.7312%
58 | Cc1cccc(CN2CC[C@H]3O[C@H](C(=O)Nc4cnccn4)CC[C@H]32)n1.O=C(O)C(F)(F)F.O=C(O)C(F)(F)F | -10.98%
59 | CC(C)COC[C@@H]1CC[C@H]2[C@H](CCN2C(=O)c2ccncc2F)O1.O=C(O)C(F)(F)F | -34.7%
60 | Cl.c1cnc(Nc2cc(CCC3CCCNC3)ccn2)cn1 (centres undefined) | 5.615%
61 | Cn1cc(CN2CCCC(O)C2)c(-c2ccccc2F)n1 (centres undefined) | 14.46%
62 | CCN(CC)S(=O)(=O)CC(=O)N1CCc2ccc(F)cc21 | -19.64%
63 | CS(=O)(=O)N1CCN(c2cc(N3CCCC3CO)ncn2)CC1 (centres undefined) | -0.07305%
64 | CN[C@H]1CC[C@]2(CC1)CNC(=O)c1cc(C)ccc1O2 | -8.947%
65 | CCOC(=O)N1CCC(Nc2cc(CC)nc3c(C)c(C)nn23)CC1 | -7.891%
66 | Cc1cc(NCCSc2nccn2C)n2nc(C)c(C)c2n1 | 72.35%
67 | O=C(O)CCCC(=O)N1CCC(c2noc3cc(F)ccc23)CC1 | 20.09%
68 | Cc1cccc(CNC2CCCc3c2cnn3Cc2ccccc2)c1.Cl (centres undefined) | -5.892%
69 | Cl.NCC(=O)N1CCC(c2ccnc(Nc3cc(C(F)(F)F)ccn3)n2)C1 (centres undefined) | -2.931%

Row | SMILES | Percent Effect
70 | c1cnn(CC2CN(c3ncnc4ccsc34)CCO2)c1 (centres undefined) | 105.5%
71 | CC(C)c1n[nH]c(C(=O)Nc2cc[nH]n2)c1Br | 4.113%
72 | CCc1cnc(N)nc1N[C@@H](C)c1ncccc1C | -10.37%
73 | COc1ccc(OCCN2CCC(N3CCNC3=O)CC2)cc1 | 47.29%
74 | CN(Cc1cncnc1)[C@@H]1CN(C(=O)C2CC2)[C@@H]2CCCO[C@H]12.O=C(O)C(F)(F)F | 8.478%
75 | CSc1ccc(CNC(c2ccccc2F)c2nccn2C)cc1.Cl (centres undefined) | 112.7%
76 | Cc1cc(NC(=O)c2nc(N3CCCC3)ncc2Cl)nc(C(C)C)n1 | 105.6%
77 | CCc1nnc2n1CCN(Cc1ncc(-c3ccc(Cl)cc3)o1)C2 | -1.022%
78 | Cn1ccc(C(=O)N2CCC3(CCN3c3ncccn3)C2)n1.O=C(O)C(F)(F)F (centres undefined) | 24.82%
79 | Cc1c(CN2CCc3nc4sccc4c(=O)n3CC2)cnn1C.Cl | -11.07%
80 | CCN1C[C@H]2[C@@H](C1)N(S(=O)(=O)c1ccccc1)CC[C@H]2OC.O=C(O)C(F)(F)F | 4.433%
81 | Cc1csc(C(Cc2ccsc2)NC(=O)Cn2cccnc2=O)n1 (centres undefined) | -16.84%
82 | Cc1cc(C)n(CC2CCCN2CC(=O)Nc2cc(C(C)C)no2)n1 (centres undefined) | 66.41%
83 | O=C(NCc1cccnc1)N1CCc2ncnc(NC3CC3)c2CC1.O=C(O)C(F)(F)F | -0.2594%
84 | Cc1cccc(CN2CCO[C@H]3[C@@H](OCc4ccncc4)CC[C@@H]32)n1.O=C(O)C(F)(F)F.O=C(O)C(F)(F)F.O=C(O)C(F)(F)F | -9.598%
85 | O=C(CN1CCCC(Cn2cncn2)C1)Nc1cccnc1 (centres undefined) | 9.071%
86 | Fc1ccc(CN2CCOC[C@H](Oc3cccnc3)C2)cc1 | -34.69%
87 | CN(C)c1nc(N)nc(CN2CCCC2c2cccs2)n1 (centres undefined) | 97.97%
88 | C[C@@H]1CN(C2CCN(Cc3nn(C)c4cccc(Cl)c34)CC2)C[C@H](C)O1 | -2.477%
89 | c1csc(C2(NCc3csc(C4CC4)n3)CCCC2)n1 | 66.7%
